Data on seven molecules can be found in PubChem BioAssay (NCATS).

Several values for one entry are separate records, joined by “and”; a condition that tells them apart may be missing. Equal values may be shown once. Values without a mark were called inactive. Inconclusive results are not listed. Activity calls are given as the source filed them. Unless noted, calls come from the whole dose curve; as a rule, active = well fitted curve in the direction sought with a large enough effect; inconclusive = small, poorly fitted or top-dose-only effect, or another doubt; inactive = no such curve, though single readings can be large; an effect the other way counts as inactive or inconclusive.

The nature of test [1]: Cell Viability - NIH 3T3 (AID 541).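 For activity change, negative = cytotoxicity: plate controls were DMSO alone for no effect and tamoxifen positive control for full effect.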 Note: nearly all actives have a fitted effect of over 25% in size. Note: potency is the fitted concentration of half-maximal effect. To be noted: NIH 3T3 cell viability, qHTS; activity change, negative = cytotoxicity: at 92.2 µM (top of the series). The procedure, abridged:
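Cells seeded at 1000/well, rested 5 hr at 37 °C, then dosed and incubated 40 hr at 37 °C. CellTiter-Glo added, 20 min room temperature, luminescence read. AC50 by Hill fit.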
(Quantitative high-throughput screening tests each substance at several concentrations.)

Test [2] has as its target Cytochrome P450 3A4 (Homo sapiens) (UniProt P08684). In words: qHTS Assay for Inhibitors and Substrates of Cytochrome P450 3A4 (AID 884). Note: % is set by controls: 0 for no effect and ±100 for the full control effect; nearly all actives have a fitted effect of over 50% in size. The procedure, abridged:
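Luminescent readout of luciferin produced by CYP3A4 (20 nM) dealkylation of Luciferin-PPXE, 25 uM (its KM). NADPH-driven reaction ran 60 min at RT after 10 min compound preincubation; data scaled to 57 uM ketoconazole as 100% inhibition.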

Test [3] addresses Vitamin D3 receptor (Homo sapiens) (UniProt P11473). Description: qHTS assay for small molecule antagonists of vitamin D receptor signaling (AID 588541; calls by dose curve;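 note: receptor activated by calcitriol during compound treatment; % is set by controls: 0 for no effect and ±100 for the full control effect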). In short, it runs like this:
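VDR-UAS-bla HEK293T cells (2000/well, 2% charcoal-stripped FBS) were treated with titrated compounds plus 1-alpha,25-dihydroxyvitamin D3 (50 nM or 3 nM final) for 16 h at 37 C. CCF4 beta-lactamase fluorescence was read; Hill fits gave IC50.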

Test [4] shares this target. In words: qHTS assay for small molecule agonists of vitamin D receptor signaling (AID 588543; calls by dose curve;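 note: 0% = DMSO basal and 100% = reference agonist control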). The procedure, abridged: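 qHTS in agonist mode: compound titrations stimulate a VDR-driven β-lactamase reporter in HEK293T cells over 16 h at 37 °C. Response normalized to 50 nM 1α,25-dihydroxyvitamin D3 = 100%, DMSO = 0%; Hill fitting gives EC50 and maximal response.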
Test [5] concerns the target Thyroid hormone receptor beta (Homo sapiens) (UniProt P10828). In words: qHTS assay for small molecule agonists of thyroid hormone receptor beta signaling (AID 588545; calls by dose curve;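 note: 0% = DMSO only and 100% = 10 nM T3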). In short, it runs like this: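 TR-UAS-bla-GripTite HEK 293 cells in medium with 2% charcoal/dextran FBS, 0.1 mM NEAA and 1 mM sodium pyruvate were treated with titrated compounds for 18 hrs at 37 C. Beta-lactamase reporter was read with CCF4 dye (ex 405, em 460/530 nm); EC50 from Hill fits.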

For test [6], the target named is Voltage-gated inwardly rectifying potassium channel KCNH2 (Homo sapiens) (UniProt Q12809). In words: qHTS Assay for Small Molecule Inhibitors of the Human hERG Channel Activity (AID 588834).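 Note: U2OS cells transduced with hERG by BacMam; top concentration of the series differs between compounds; % is set by controls: 0 for no effect and ±100 for the full control effect; lower thallium flux fluorescence means stronger hERG block; nearly all actives have a fitted effect of over 50% in size.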 The procedure, abridged: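 Cells were infected with hERG-BacMam virus for 4 hrs at room temperature, grown overnight, then seeded at 2000/well. After dye loading and roughly 10 min compound treatment, thallium influx was triggered and fluorescence recorded.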

The nature of test [7]: qHTS assay for small molecule antagonists of the retinoid-related orphan receptor gamma (ROR-gamma) signaling pathway - cell viability counter screen (AID 720652; active = well fitted curve in the direction sought with a large enough effect in the repeat runs; an effect the other way counts as inactive or inconclusive;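 note: CHO reporter cells with doxycycline-induced ROR-gamma expression; compound exposure lasted 16 hr before ATP read; % is set by controls: 0 for no effect and ±100 for the full control effect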). The procedure, abridged: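 Steps: seed CHO cells bearing TET-inducible ROR and ROR response element-luciferase; rest 5 hr at 37 C; add compound, then doxycycline; incubate 16 hr; add CellTiter-Glo and read luminescence as ATP-based viability.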

Test [8] in a line: qHTS assay for small molecule activators of the human pregnane X receptor (PXR) signaling pathway (AID 720659; call rule not given here; note: 0% is about no effect).
The nature of test [9]: Cell Viability - Hek293 (AID 427;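 active = compounds whose dose-response curve shows a full or clear partial loss of cell viability, called from curve shape rather than a numeric limit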;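 note: potency is the fitted concentration of half-maximal effect; cells exposed to compound for 40 hours at 37 °C before reading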). To be noted: qHTS. The procedure, abridged: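 HEK293 cells in complete medium were exposed to compound for 40 hr at 37 °C, then cellular ATP was read by CellTiter-Glo luminescence. Data were normalized to DMSO (basal) and 100 uM tamoxifen (100% inhibition), and AC50 came from Hill fits.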
A short description of test [10]: Cell Viability - SH-SY5Y (AID 544).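 Note: 0% = DMSO alone and -100% = 100 µM tamoxifen; nearly all actives have a fitted effect of over 55% in size.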 The note with it: SH-SY5Y neuroblastoma cell viability; viability change, negative = cytotoxic: at 92.2 µM (top of the series). In short, it runs like this: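 Cells were plated at 1500 per well and allowed 5 hr at 37 °C. Compounds were added across a concentration range and incubated 40 hr at 37 °C. CellTiter-Glo was added for 20 min at room temperature before luminescence reading.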

Test [11] in a line: Cellular Toxicity (caspase-3) BJ (AID 658).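 Note: cells exposed to compound for 16 hours; 0% = DMSO basal and 100% = 10 µM staurosporine.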 To be noted: Potency: caspase-3 activation. The procedure, abridged: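 Plated BJ cells (1000/well) rested 5 hr, received compound for 16 hr at 37 °C, then Caspase-Glo 3/7 reagent for 1 hr at room temperature before luminescence reading.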
The nature of test [12]: Cellular Toxicity (caspase-3) MRC-5 (AID 659).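 Note: 0% = DMSO basal and 100% = 10 µM staurosporine.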 In short, it runs like this:
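Apoptosis readout in MRC-5 cells: luciferase light generated after caspase 3/7 cleaves a peptide-aminoluciferin substrate, measured post 16 hr compound incubation at 37 °C.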

A short description of test [13]: qHTS assay for small molecule activators of the p53 signaling pathway (AID 651743; active = well fitted activation curve with a large enough effect in the signal ratio, not every such curve was filed as active; the % refers to the signal ratio; note: % of control where 0% means no effect). To be noted: HCT-116 p53RE-bla, beta-lactamase FRET ratio, 16 h; activation: stronger effect = higher value. The procedure, abridged:
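Agonist-mode quantitative HTS in HCT-116 cells carrying a p53-response-element beta-lactamase reporter; 16 h compound treatment at 37 C, then FRET substrate loading for 2 h at room temperature and fluorescence read.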

Test [14] concerns the target Tumor necrosis factor (Homo sapiens) (UniProt P01375). In words: qHTS assay to identify small molecules that stimulate Tumor Necrosis Factor-alpha (TNF-alpha) secretion (AID 651757; active = well fitted curve in the direction sought with a large enough effect in the signal ratio; the % refers to the signal ratio; note: 0% is about no effect). In short, it runs like this: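 Human monocytic THP-1 cells are plated, treated with compound and held at 37 C for 17 hrs. Labeled anti-TNF-alpha antibody mixture is then added; after 3 hr at room temperature, TR-FRET signal reports secreted TNF-alpha.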

Test [15] has as its target Nuclear receptor ROR-gamma (Homo sapiens) (UniProt P51449). Description: qHTS assay for small molecule antagonists of the retinoid-related orphan receptor gamma (ROR-gamma) signaling pathway (AID 651802). Note: nearly all actives have a fitted effect of over 60% in size. Note: potency is the fitted concentration of half-maximal effect. The procedure, abridged: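 Steps: cells dispensed; compound or DMSO transferred by pin tool; doxycycline added to induce the ROR response element-driven luciferase; plates held 16hr at 37C; ONE-Glo added and luminescence measured.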

The nature of test [16]: qHTS assay for small molecule agonists of the antioxidant response element (ARE) signaling pathway (AID 651741; active = well fitted activation curve with a large enough effect in the signal ratio; the % refers to the signal ratio; note: potency is the fitted concentration of half-maximal effect; for activation: % of control where 0% means no effect). In short, it runs like this:
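Reporter: beta-lactamase under ARE, stably in HepG2. Exposure: 16 h, 37 C, compounds delivered in DMSO by pin tool after 5 h cell preincubation. Readout: FRET substrate fluorescence after 2 h at RT.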

The nature of test [17]: qHTS assay for small molecule activators of the nuclear factor-kappa B (NF-kB) signaling pathway (AID 651749; active = well fitted activation curve with a large enough effect in the signal ratio; the % refers to the signal ratio; note: % of control where 0% means no effect). To be noted: NF-kB-bla ME-180 cells, beta-lactamase FRET ratio, 16 h; stronger effect = higher value. In short, it runs like this: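 Human ME-180 cervical cells with an NF-kB-bla construct; compounds added via 23 nL pin transfer, DMSO as vehicle; incubation 16 hr. Reporter activity measured by FRET disruption.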

The nature of test [18]: qHTS assay for small molecule disruptors of the mitochondrial membrane potential - 1 hr assay (AID 651754; calls by dose curve; note: nearly all actives have a fitted effect of over 35% in size; note: potency is the fitted concentration of half-maximal effect). The procedure, abridged: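 Loss of mitochondrial potential shifts the cationic dye from red mitochondrial aggregates to green cytoplasmic monomers. Cells (HepG2) are treated with compound for 1 hr before a 30 min dye incubation at 37C.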
Test [19] deals with Glucocorticoid receptor (Homo sapiens) (UniProt P04150). Description: qHTS assay for small molecule agonists of glucocorticoid receptor signaling (AID 588532; active = well fitted curve in the direction sought with a large enough effect in the signal ratio, with a control signal flat; the % refers to the signal ratio;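 note: 100% = dexamethasone at 0.1 µM and 0% = DMSO only wells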). The note with it: HeLa MMTV-bla, beta-lactamase ratio, agonist, 18 h; stronger effect = higher value; percent of dexamethasone control, DMSO zero. The procedure, abridged:
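MMTV-bla HeLa, beta-lactamase reporter; medium with 1% charcoal/dextran-stripped FBS; cpds up to 92 uM, 18 h, 37 C; CCF4 readout 460/530 nm; Hill fit → EC50, efficacy vs 0.1 uM dexamethasone = 100%.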

Tumor necrosis factor (Homo sapiens), sequence (P01375 whole entry, looked up): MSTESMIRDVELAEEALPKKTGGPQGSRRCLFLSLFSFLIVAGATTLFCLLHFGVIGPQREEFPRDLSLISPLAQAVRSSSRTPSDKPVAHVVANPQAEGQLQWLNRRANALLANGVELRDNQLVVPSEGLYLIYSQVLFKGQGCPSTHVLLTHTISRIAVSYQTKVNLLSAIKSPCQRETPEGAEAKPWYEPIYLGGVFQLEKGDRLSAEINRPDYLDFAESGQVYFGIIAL
Thyroid hormone receptor beta (Homo sapiens), sequence (P10828 whole entry, looked up): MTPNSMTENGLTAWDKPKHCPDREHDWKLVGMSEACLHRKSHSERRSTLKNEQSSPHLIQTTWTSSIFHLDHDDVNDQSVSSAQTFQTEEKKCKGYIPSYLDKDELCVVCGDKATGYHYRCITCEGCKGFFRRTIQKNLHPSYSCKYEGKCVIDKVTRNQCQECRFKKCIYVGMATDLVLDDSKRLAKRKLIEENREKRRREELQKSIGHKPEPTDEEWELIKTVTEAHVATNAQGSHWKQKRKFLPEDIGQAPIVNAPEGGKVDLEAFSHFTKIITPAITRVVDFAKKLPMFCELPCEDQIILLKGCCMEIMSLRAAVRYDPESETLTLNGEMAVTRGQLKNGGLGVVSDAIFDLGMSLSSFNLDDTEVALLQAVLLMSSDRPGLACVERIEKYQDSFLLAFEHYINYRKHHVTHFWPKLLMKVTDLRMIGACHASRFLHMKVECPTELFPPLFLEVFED
Voltage-gated inwardly rectifying potassium channel KCNH2 (Homo sapiens), sequence (Q12809 whole entry, looked up): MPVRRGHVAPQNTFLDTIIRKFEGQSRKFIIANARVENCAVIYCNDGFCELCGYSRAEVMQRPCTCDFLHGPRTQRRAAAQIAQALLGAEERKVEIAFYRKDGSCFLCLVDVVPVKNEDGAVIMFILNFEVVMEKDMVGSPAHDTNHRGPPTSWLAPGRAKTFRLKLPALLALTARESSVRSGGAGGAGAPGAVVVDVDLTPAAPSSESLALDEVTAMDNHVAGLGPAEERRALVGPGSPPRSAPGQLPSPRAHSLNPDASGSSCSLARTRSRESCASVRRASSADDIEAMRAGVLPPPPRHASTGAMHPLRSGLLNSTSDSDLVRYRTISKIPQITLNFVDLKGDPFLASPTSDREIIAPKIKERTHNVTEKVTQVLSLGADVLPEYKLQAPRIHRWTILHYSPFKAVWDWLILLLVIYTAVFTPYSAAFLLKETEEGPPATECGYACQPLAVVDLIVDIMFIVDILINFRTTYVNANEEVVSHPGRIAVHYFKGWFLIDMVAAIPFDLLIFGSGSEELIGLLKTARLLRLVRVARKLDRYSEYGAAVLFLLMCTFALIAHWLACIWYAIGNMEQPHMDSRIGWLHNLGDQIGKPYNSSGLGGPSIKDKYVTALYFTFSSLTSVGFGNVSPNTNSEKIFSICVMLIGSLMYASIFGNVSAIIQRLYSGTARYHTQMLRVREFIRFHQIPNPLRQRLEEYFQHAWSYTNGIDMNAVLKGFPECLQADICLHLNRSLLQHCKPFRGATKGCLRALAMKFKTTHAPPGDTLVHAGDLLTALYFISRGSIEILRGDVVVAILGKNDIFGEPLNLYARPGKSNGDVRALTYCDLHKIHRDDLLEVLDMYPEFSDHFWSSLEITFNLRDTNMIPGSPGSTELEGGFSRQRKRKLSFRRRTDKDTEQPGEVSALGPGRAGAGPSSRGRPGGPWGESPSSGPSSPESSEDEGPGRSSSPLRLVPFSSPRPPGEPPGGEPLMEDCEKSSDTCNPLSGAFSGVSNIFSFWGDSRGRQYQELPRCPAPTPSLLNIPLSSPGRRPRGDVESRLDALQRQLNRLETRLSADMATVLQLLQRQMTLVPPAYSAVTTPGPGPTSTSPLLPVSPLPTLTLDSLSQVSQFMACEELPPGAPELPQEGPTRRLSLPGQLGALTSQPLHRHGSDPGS
Vitamin D3 receptor (Homo sapiens), sequence (P11473 whole entry, looked up): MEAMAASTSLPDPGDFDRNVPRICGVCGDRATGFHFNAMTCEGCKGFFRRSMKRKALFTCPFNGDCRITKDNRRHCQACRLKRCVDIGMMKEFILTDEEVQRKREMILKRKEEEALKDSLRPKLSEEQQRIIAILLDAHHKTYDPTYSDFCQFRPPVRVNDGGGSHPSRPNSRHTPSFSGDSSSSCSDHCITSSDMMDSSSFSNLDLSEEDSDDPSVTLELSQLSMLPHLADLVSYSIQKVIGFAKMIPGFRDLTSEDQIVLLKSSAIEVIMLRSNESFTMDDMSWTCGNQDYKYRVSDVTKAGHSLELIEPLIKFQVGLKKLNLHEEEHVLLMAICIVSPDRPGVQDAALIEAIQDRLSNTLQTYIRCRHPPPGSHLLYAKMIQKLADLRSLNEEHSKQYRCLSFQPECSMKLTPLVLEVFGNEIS
Nuclear receptor ROR-gamma (Homo sapiens), sequence (P51449 whole entry, looked up): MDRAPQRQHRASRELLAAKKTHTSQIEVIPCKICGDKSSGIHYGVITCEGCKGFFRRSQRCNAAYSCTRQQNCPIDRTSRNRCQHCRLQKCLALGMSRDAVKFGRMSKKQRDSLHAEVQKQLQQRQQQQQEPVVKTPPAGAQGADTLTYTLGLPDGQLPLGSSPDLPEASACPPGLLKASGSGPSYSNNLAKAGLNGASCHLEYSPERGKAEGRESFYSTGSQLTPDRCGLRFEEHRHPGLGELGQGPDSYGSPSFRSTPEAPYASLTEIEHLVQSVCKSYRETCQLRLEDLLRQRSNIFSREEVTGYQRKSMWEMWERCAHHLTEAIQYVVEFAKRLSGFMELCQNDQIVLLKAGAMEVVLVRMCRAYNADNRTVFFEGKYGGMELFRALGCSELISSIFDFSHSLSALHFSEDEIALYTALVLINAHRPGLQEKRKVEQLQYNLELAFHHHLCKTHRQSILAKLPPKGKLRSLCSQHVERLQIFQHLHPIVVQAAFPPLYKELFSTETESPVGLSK
Glucocorticoid receptor (Homo sapiens), sequence (P04150 whole entry, looked up): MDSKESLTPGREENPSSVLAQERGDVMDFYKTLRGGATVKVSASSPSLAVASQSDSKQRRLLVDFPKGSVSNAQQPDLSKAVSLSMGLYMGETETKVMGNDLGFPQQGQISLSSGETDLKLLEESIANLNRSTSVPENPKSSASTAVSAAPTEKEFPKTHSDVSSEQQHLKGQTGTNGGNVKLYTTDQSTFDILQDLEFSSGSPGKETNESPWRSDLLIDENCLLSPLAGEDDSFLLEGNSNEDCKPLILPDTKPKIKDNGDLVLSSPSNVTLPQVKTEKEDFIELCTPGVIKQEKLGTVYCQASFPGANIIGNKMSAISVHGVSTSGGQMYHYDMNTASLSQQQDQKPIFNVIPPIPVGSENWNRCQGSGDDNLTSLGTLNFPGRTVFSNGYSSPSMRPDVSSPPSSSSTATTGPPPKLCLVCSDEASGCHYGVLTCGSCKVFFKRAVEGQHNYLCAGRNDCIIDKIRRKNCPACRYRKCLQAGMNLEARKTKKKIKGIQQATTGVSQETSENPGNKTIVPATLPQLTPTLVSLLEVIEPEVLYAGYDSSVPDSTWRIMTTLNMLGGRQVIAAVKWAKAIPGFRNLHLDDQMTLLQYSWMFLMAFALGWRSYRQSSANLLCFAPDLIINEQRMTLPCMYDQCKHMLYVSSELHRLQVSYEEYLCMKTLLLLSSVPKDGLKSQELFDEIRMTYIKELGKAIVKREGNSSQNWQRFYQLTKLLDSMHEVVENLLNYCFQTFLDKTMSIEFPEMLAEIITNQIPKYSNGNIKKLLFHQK
Cytochrome P450 3A4 (Homo sapiens), sequence (P08684 whole entry, looked up): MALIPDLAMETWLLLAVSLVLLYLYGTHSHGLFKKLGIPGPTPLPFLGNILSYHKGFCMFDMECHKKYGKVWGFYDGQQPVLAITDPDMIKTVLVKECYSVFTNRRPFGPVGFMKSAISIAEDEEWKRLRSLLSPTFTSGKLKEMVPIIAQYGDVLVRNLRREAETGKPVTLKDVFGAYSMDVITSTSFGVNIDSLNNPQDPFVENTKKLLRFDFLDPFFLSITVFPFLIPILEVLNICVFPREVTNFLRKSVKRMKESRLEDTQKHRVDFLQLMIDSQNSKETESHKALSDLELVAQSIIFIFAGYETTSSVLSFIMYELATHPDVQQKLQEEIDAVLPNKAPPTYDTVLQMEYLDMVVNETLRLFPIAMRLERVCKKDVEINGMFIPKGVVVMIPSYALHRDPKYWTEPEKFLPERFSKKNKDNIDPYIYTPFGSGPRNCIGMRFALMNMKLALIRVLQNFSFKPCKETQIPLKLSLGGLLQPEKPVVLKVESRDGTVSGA

For the molecule `Oc1cc(Cl)cc(Cl)c1Cl`, the activity change, negative = cytotoxicity in [1] is -14.4%. For the same molecule, the Potency entry in test [2], in test [3], in [4], in test [5], in test [6] and in [7] was “inactive” in each case. In test [8], the outcome was inactive.

Consider `c1ccc(Nc2cccc3ccccc23)cc1`, for which the Potency in test [9] is > 92 µM. In addition, the activity change, negative = cytotoxicity in test [1] was -22.5%. The Potency entry in test [10], in test [11], in test [5], in [14] and in [15] was “inactive” in each case. Further, the result in test [12] was inactive. Moreover, in [13], the activation was -1.55% and -1.95%.

For the molecule `NC(=O)Nc1nc2ccccc2[nH]1`, the Potency in [9] was > 92 µM. Further, the Potency result in test [10], in test [3], in test [4], in test [6], in [16] and in test [18] was “inactive” in each case. For the same molecule, the Potency result in test [14], in [15] and in [7] was “inactive” throughout. Further, the values for the activation in test [13] and in [17] were -0.426% and -0.124%, respectively.

For the molecule `Nc1ccc(N)c(Cl)c1`, the results for the Potency in test [1], in test [16] and in [18] were 31.6 µM (active), 23.7 µM (active) and 7.5 µM (active), respectively. Besides, in test [10], the viability change, negative = cytotoxic was -99% (active). Further, the Potency result in test [3], in test [4], in [5], in test [6], in [15] and in test [7] was “inactive” throughout. Further, the activation in [13] is 1.03%. Also, the result in [8] was inactive.

Take `Cc1c(C(=O)O)c(O)cc2c1C(=O)c1c(O)c([C@H]3O[C@H](CO)[C@@H](O)[C@H](O)[C@H]3O)c(O)c(O)c1C2=O`: the activity change, negative = cytotoxicity in [1] is -80.4% (active). The Potency result in test [11], in test [3], in [4], in [5], in [16] and in test [18] was “inactive” in each case. Besides, the result in test [12] and in [8] was inactive. For the same molecule, the activation in test [19] was -7.96%; in test [13], 0.0222%. In addition, the Potency in test [15] is 26.6 µM (active).

For the molecule `O=C1OC(=O)c2ccccc21`, the Potency in test [9] is > 92 µM. In addition, the Potency entry in test [11], in test [2], in [3], in test [4], in [6] and in test [16] was “inactive” throughout. Further, the Potency result in test [18], in test [14] and in test [7] was “inactive” in each case. Further, the result in test [12] and in test [8] was inactive. Besides, the activation in [19] is 8.87%; in test [13], -3.66%; in test [17] it was 0.114%.

On to `CC(/C=C/C=C(C)/C=C/C(=O)O)=C\C=C\C=C(C)\C=C\C=C(C)\C=C\C(=O)O`, for which the figures for the Potency in test [9] and in test [16] were > 92 µM and 37.6 µM (active), respectively. Also, in test [10], the viability change, negative = cytotoxic is -97% (active). The Potency entry in test [11], in [2], in test [3], in test [4], in [6] and in [18] was “inactive” throughout. Besides, in test [15], the Potency result is “inactive”. For the same molecule, the activation in [19] is 1.99%; in test [13] it was -5.5%; in test [17] it was -1.49%. In addition, in [8], the call was inactive.
